According to PubChem BioAssay (EPA / NIEHS):
Where “and” joins values, the source holds several entries; their conditions need not be identical. Equal entries are not always repeated. Records with an inconclusive call do not appear. Calls of active or inactive are those of the source. The calls were made as follows, unless noted: active = hit-call score of the fitted dose curve at least 0.9, where 1 is the maximum; inconclusive = response in the unintended direction; inactive = score below 0.9.

Legend:
[1] = TOX21_p53_BLA_p2_viability: Viability Assessment in the Tox21 HCT-116 p53 Agonism Beta-lactamase Assay, Phase 2 (AID 2283591);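 also: compound exposure lasted 16 h at 37 °C; actives lower the ATP signal meaning cytotoxicity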
Outline: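 HCT-116 p53-bla cells (4000/well) rested 5 h at 37C, then received compounds in DMSO (217-fold dilution) for 16 h at 37C, 5% CO2. After the CCF4 read, CellTiter-Glo was added; ATP luminescence was read after 30 min at room temperature.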

[2] = molecular target: Cellular tumor antigen p53 (Homo sapiens) (UniProt P04637); assay: TOX21_p53_BLA_p2_ratio: Tox21 HCT-116 p53 Agonism Beta-lactamase Assay, Ratio, Phase 2 (AID 2283592)
Chain of Cellular tumor antigen p53 (Homo sapiens) (P04637 whole entry, looked up): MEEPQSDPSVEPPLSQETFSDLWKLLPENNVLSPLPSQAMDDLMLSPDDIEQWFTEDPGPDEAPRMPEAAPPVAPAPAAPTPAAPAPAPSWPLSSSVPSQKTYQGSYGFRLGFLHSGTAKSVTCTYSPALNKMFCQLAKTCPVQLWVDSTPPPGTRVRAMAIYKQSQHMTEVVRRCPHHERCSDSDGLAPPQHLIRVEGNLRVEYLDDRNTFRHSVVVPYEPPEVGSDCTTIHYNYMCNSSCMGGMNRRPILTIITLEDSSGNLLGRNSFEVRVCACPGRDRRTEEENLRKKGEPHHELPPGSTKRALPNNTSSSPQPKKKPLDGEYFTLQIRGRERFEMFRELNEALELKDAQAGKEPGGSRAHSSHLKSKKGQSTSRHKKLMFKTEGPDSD
Outline: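 In this cell-based reporter format, HCT116 cells were dosed with chemicals delivered from DMSO by 217-fold dilution and incubated 16 h at 37C. Emission at 460 and 530 nm after 2 h CCF4-AM loading provided the ratio, fitted upward versus DMSO.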

[3] = TOX21_p53_BLA_p3_viability: Viability Assessment in the Tox21 HCT-116 p53 Agonism Beta-lactamase Assay, Phase 3 (AID 2283593);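 also: cells exposed to compound for 16 h before reading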
Outline: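 HCT-116 cells (4000/well) rested 5 h at 37C, then got DMSO compounds by pin tool (217-fold dilution) for 16 h at 37C, 5% CO2. After the bla read, CellTiter-Glo was added and luminescence read at 30 min, room temperature.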

[4] = molecular target: Cellular tumor antigen p53 (Homo sapiens) (UniProt P04637); assay: TOX21_p53_BLA_p3_ratio: Tox21 HCT-116 p53 Agonism Beta-lactamase Assay, Ratio, Phase 3 (AID 2283596)
Outline: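 HCT116 p53-bla cells (4000/well) given compound in DMSO (217-fold dilution) after 5 h, incubated 16 h at 37C. CCF4-AM substrate 2 h at room temperature; 460/530 nm emission ratio, gain fitted against DMSO.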

[5] = TOX21_p53_BLA_p4_viability: Viability Assessment in the Tox21 HCT-116 p53 Agonism Beta-lactamase Assay, Phase 4 (AID 2283597);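 also: hits lower the luminescence signal meaning cytotoxicity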
Outline: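 We seeded HCT116 p53 reporter cells at 4000/well and waited 5 h. We then added compounds in DMSO at a 217-fold dilution and incubated for 16 h. Viability was read as CellTiter-Glo luminescence after 30 min at RT.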

[6] = molecular target: Cellular tumor antigen p53 (Homo sapiens) (UniProt P04637); assay: TOX21_p53_BLA_p5_ratio: Tox21 HCT-116 p53 Agonism Beta-lactamase Assay, Ratio, Phase 5 (AID 2283599)
Outline: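 HCT-116 cells carrying a p53-inducible beta-lactamase reporter were seeded at 4000 cells/well and dosed after 5 h with compound in DMSO (217-fold dilution). After 16 h at 37C, CCF4-AM substrate was added for 2 h, and the 460/530 nm emission ratio was scored as gain-of-signal versus DMSO.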

[7] = TOX21_p53_BLA_p5_viability: Viability Assessment in the Tox21 HCT-116 p53 Agonism Beta-lactamase Assay, Phase 5 (AID 2283600)
Outline: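 Compounds, pinned from DMSO at 217-fold dilution, were left on the cells for 16 h. The viability endpoint was ATP content measured by CellTiter-Glo luminescence, where falling signal reflects cytotoxicity.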

[8] = molecular target: Cellular tumor antigen p53 (Homo sapiens) (UniProt P04637); assay: TOX21_p53_BLA_p4_ratio: Tox21 HCT-116 p53 Agonism Beta-lactamase Assay, Ratio, Phase 4 (AID 2283601)
Outline: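 HCT116 cells carrying an inducible beta-lactamase reporter were plated at 4000 cells/well, rested 5 h, then exposed to compounds in DMSO (217-fold dilution) for 16 h at 37C. CCF4-AM substrate was loaded 2 h at room temperature; 460/530 nm emission ratio scored gain-of-signal versus DMSO.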

PGR (gene 5241) [9] = molecular target: PGR (gene 5241) (UniProt P06401); assay: TOX21_PR_BLA_Followup_Agonist_ratio: Tox21 HEK293 Progesterone Receptor (PR) Agonism Beta-lactamase Follow-Up Assay, Ratio (AID 2283933)
Chain of PGR (gene 5241) (P06401 whole entry, looked up): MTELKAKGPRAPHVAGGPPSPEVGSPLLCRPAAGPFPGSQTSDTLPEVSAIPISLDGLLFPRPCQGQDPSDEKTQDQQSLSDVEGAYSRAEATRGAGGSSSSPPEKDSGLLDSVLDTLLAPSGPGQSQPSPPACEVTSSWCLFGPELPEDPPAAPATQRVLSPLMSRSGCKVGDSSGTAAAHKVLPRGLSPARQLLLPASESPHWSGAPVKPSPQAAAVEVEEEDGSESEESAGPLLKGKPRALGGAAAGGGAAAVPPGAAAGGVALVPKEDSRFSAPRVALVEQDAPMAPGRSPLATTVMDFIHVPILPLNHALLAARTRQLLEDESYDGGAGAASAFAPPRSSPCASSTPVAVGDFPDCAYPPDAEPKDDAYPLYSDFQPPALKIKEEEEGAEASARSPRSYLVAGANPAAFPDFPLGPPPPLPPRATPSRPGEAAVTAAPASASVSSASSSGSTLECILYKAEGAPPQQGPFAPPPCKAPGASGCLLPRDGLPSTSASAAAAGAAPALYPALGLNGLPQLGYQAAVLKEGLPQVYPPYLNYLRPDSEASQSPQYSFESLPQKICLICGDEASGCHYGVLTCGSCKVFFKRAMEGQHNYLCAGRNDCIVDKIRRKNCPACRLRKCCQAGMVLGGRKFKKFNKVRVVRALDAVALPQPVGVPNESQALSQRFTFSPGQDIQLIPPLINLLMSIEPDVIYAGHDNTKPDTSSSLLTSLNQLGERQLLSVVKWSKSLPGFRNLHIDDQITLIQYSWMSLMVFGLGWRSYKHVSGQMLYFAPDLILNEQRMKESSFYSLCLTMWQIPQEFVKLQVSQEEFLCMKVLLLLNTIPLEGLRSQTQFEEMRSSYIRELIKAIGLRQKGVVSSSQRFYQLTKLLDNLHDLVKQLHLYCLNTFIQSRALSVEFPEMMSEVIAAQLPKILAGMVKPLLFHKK
Outline: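 HEK293T PR-UAS-bla, 2% CS-FBS; 6 hr preincubation, cpd/DMSO pinned, 16 hr 37C/5% CO2; LiveBLAzer B/G 2 hr RT; FRET ch2/ch1 ratio, agonist direction vs DMSO. Viability by CellTiter-Glo in same wells.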

PGR (gene 5241) [10] = molecular target: PGR (gene 5241) (UniProt P06401); assay: TOX21_PR_BLA_Followup_Antagonist_ratio: Tox21 HEK293 Progesterone Receptor (PR) Antagonism Beta-lactamase Follow-Up Assay, Ratio (AID 2283934)
Outline: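 HEK293T PR-UAS-bla, 2% CS-FBS; 6 hr plating, then cpd + R5020 (1 nM final), 16 hr 37C/5% CO2. B/G FRET substrate 2 h RT. Ratio ch2/ch1 vs DMSO; CellTiter-Glo viability multiplexed, autofluorescence checked.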

[11] = TOX21_PR_BLA_Followup_Agonist_viability: Viability Assessment in the Tox21 HEK293 Progesterone Receptor (PR) Agonism Beta-lactamase Follow-Up Assay (AID 2283935);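 also: signal loss means lower viability so actives are cytotoxic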
Outline: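 HEK293T PR-UAS-bla, 3,000 cells/well, 2% CS-FBS; 6 hr pre-incubation; cpd in DMSO, 16 hr 37C; LiveBLAzer 2 hr RT, then CellTiter-Glo 30 min RT, luminescence. Decrease = lost viability.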

[12] = TOX21_PR_BLA_Followup_Antagonist_viability: Viability Assessment in the Tox21 HEK293 Progesterone Receptor (PR) Antagonism Beta-lactamase Follow-Up Assay (AID 2283936);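 also: hits lower the luminescence signal meaning cytotoxicity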
Outline: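 PR-UAS-bla HEK293T cells (3,000/well, 2% charcoal-stripped FBS) given compound plus R5020 agonist, 16 h at 37C. CellTiter-Glo added after bla read, 30 min at room temperature; luminescence loss indicates cytotoxicity.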

PGR (gene 5241) [13] = molecular target: PGR (gene 5241) (UniProt P06401); assay: TOX21_PR_LUC_Followup_Agonist: Tox21 HEK293 Progesterone Receptor (PR) Agonism Luciferase Follow-Up Assay (AID 2283937; active = hit-call score of the fitted dose curve at least 0.9, where 1 is the maximum; inactive = score below 0.9)
Outline: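 Cells: HEK293-PR-A-luc, 3,000/well, 10% charcoal-stripped FBS assay medium. Compound added after 5 h; 16 h, 37C, 0% CO2. ONE-Glo luciferase, luminescence. Positive fit vs DMSO.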

PGR (gene 5241) [14] = molecular target: PGR (gene 5241) (UniProt P06401); assay: TOX21_PR_LUC_Followup_Antagonist: Tox21 HEK293 Progesterone Receptor (PR) Antagonism Luciferase Follow-Up Assay (AID 2283938);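 also: curve fitted upward as signal gain over DMSO baseline despite antagonist label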
Outline: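 Luminescence from ONE-Glo reagent, measured after 30 min at room temperature, served as readout. Cells (HEK293 carrying PR-A-luc) had been treated 16 h at 37C with DMSO-dissolved compounds. Activity was fitted against DMSO controls.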

[15] = TOX21_PR_LUC_Followup_Antagonist_viability: Viability Assessment in the Tox21 HEK293 Progesterone Receptor (PR) Antagonism Luciferase Follow-Up Assay (AID 2283940)
Outline: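 Multiplexed viability counter-screen: after 5 days in charcoal-stripped-FBS medium, HEK293-PR-A-luc cells are plated, pinned with DMSO-dissolved compounds for 16 h at 37C, and ATP content is quantified luminescently via CellTiter-Glo.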

[16] = TOX21_PR_LUC_Followup_Agonist_viability: Viability Assessment in the Tox21 HEK293 Progesterone Receptor (PR) Agonism Luciferase Follow-Up Assay (AID 2283941);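 also: loss of signal means cytotoxicity so actives lower viability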
Outline: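 Cells were kept 5 days in charcoal-stripped serum medium before plating HEK293-PR-A-luc at 3,000 cells/well. After 5 h they received DMSO-dissolved compound and incubated 16 h at 37C. Viability was taken from CellTiter-Glo ATP luminescence.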

Measured: AC50

SC1CCCCC1
inactive: [1] | [2] | [3] | [4] | [5] | [6] | [7] | [8]

c1ccc2c(CC3=NCCN3)cccc2c1
inactive: [1] | [2] | [3] | [4] | [5] | [6] | [7] | [8]

CCCCCCCCCCCCCC[N+](C)(C)Cc1ccccc1
inactive: [1] | [2] | [3] | [4] | [7]
active: [5] 27.9 µM | [6] 40.8 µM | [8] 43.7 µM

Oc1ccc(Cl)c2cccnc12
inactive: [1] | [2] | [3] | [4] | [5] | [6] | [7] | [8]

C=CC(=O)OCC1CC2CC1C1CCC(COC(=O)C=C)C21 (stereo not given)
active: [1] 65.8 µM | [2] 55.2 µM | [5] 64.1 µM | [6] 74.8 µM | [8] 53 µM
inactive: [3] | [4] | [7]

CCCCCCOc1ccc(C(=N)N(CCCC)CCCC)c2ccccc12
active: [1] 23 µM | [2] 32.7 µM | [3] 23 µM | [4] 36.4 µM | [5] 10.1 µM | [6] 29.5 µM | [7] 23 µM | [8] 19.9 µM

NC(=O)n1c(O)c(C(=O)c2cccs2)c2cc(Cl)ccc21
active: [2] 26.9 µM | [4] 20.4 µM | [6] 34.4 µM | PGR (gene 5241) [14] 17.3 µM
inactive: all other assays above

N#C/C(=C1/SC[C@@H](c2ccc(Cl)cc2Cl)S1)n1ccnc1
active: PGR (gene 5241) [10] 33 µM
not listed: PGR (gene 5241) [9] | PGR (gene 5241) [13] | [16]
inactive: all other assays above

CC(C(=O)O)c1ccc(C2CCCCC2)c2ccccc12 (stereo not given)
active: [5] 31.1 µM
inactive: [1] | [2] | [3] | [4] | [6] | [7] | [8]

CCC(=C(CC)c1ccc(O)cc1)c1ccc(O)cc1
active: [1] 38.3 µM | [2] 7.14 µM | [4] 7.64 µM | [6] 17.7 µM | [8] 7.47 µM | PGR (gene 5241) [10] 23.7 µM
not listed: PGR (gene 5241) [13] | PGR (gene 5241) [14]
inactive: all other assays above

Clc1cc(Cl)c(OCC#CI)cc1Cl
active: [2] 33.7 µM | [5] 23 µM | [6] 39.7 µM
inactive: [1] | [3] | [4] | [7] | [8]

Cc1c(C(=O)NN2CCCCC2)nn(-c2ccc(Cl)cc2Cl)c1-c1ccc(Cl)cc1
active: [1] 28.3 µM | [3] 23 µM | [5] 21.4 µM | [6] 37.8 µM | [7] 23 µM
inactive: [2] | [4] | [8]

CCCCCCCCNC(C)C(O)c1ccc(SC(C)C)cc1 (stereo not given)
active: [1] 22.4 µM | [2] 35.8 µM | [3] 15.2 µM | [4] 18.7 µM | [5] 18.3 µM | [6] 23.9 µM | [7] 19 µM | [8] 33.9 µM

C=CCNC(N)=S
inactive: [1] | [2] | [3] | [4] | [5] | [6] | [7] | [8]

C#C[C@]1(O)CC[C@H]2[C@@H]3CCc4cc(OC5CCCC5)ccc4[C@H]3CC[C@@]21C
active: [7] 37.8 µM | PGR (gene 5241) [10] 13.6 µM | PGR (gene 5241) [14] 16.2 µM
not listed: PGR (gene 5241) [9] | PGR (gene 5241) [13]
inactive: all other assays above

CC1=C(/C=C/C(C)=C/C=C/C(C)=C\C=O)C(C)(C)CCC1
active: [1] 72.1 µM | [3] 64.9 µM | [4] 75.3 µM | [5] 80.9 µM | [6] 66.7 µM | [7] 74.6 µM
inactive: [2] | [8]

OC[C@@H](O)[C@@H](O[C@@H]1O[C@H](CO)[C@H](O)[C@H](O)[C@H]1O)[C@H](O)[C@@H](O)CO
inactive: [1] | [2] | [3] | [4] | [5] | [6] | [7] | [8]

CCCCC(CC)COCCCN (stereo not given)
inactive: [1] | [2] | [3] | [4] | [5] | [6] | [7] | [8]

CC(C)C[C@H](NC(=O)[C@H](Cc1ccccc1)NC(=O)c1cnccn1)B(O)O
active: [1] 283 nM and 357 nM | [2] 9.74 nM and 12.9 nM | [3] 318 nM and 262 nM | [4] 10.5 nM and 14.1 nM | [5] 128 nM and 150 nM | [6] 25.2 nM and 15.7 nM | [7] 554 nM and 442 nM | [8] 9.86 nM and 13 nM | PGR (gene 5241) [10] 0.168 µM | PGR (gene 5241) [14] 0.0717 µM
inactive: PGR (gene 5241) [9] | [11] | [12] | PGR (gene 5241) [13] | [15] | [16]
